Experimental findings from ChEMBL document CHEMBL3988442, “University of Dundee, Small-Polar-MMV Screening Library” (2021) are described below.

Assay [1] has as its target T1, Aspartate--tRNA(Asp/Asn) ligase (Mycobacterium tuberculosis (strain ATCC 25618 / H37Rv)) (UniProt P9WFW3). Further: in the data most compounds retested in dose-response had high values.
T1 sequence (whole entry): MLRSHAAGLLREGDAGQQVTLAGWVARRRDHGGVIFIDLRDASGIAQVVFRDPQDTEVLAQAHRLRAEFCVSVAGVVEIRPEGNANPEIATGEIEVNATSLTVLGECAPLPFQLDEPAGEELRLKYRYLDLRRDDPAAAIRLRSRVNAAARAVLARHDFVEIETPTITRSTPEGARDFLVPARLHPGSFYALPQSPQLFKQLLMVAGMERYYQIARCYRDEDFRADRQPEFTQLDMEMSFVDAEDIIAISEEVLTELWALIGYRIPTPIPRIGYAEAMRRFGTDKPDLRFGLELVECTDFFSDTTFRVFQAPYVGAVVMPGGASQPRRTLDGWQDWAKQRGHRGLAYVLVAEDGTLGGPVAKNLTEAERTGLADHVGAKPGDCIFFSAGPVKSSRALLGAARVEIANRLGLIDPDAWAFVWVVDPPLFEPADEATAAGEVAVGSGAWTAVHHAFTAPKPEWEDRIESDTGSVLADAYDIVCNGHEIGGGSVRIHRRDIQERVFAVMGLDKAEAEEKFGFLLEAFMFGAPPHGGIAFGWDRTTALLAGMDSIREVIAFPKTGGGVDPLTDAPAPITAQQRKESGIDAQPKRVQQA
In words: Assay for Asp RNA synthetase-1 from Mycobacterium tuberculosis. Format: functional. The settings on record: 30 µM. Also noted: scale not given: direction of the effect not stated beside the values.

The target of assay [2] is Shiga toxin 2 (Escherichia coli O157:H7) (UniProt P09385+P09386). The assay can be described thus: E. coli 0.157:H7 Shiga Toxin SOP - stx2 screening assay. Format: functional. Also noted: scale not given: direction of the effect not stated beside the values. The settings on record: 30 µM.

`Cc1ccc(OCCC(=O)N2CCN(c3cnccn3)CC2)cc1C`: the figures for the Percent Effect in assay [1] and in assay [2] were -0.856% and -12.8%, respectively.
In the same order, the values of `CC(C)N(C)S(=O)(=O)N(C)Cc1ccc2c(c1)OCO2` are -7.16% and -23.7%.
`CC(C)n1[nH]c(=O)c2c1NC(=O)CC2c1cccc(OC(F)F)c1` (configuration not stated): the Percent Effect in assay [1] was 0.474%; in assay [2], -12.1%.
In the same order, the values of `Cc1cc(C)c(CNC(=O)NCC2CCCN2C)c(=O)[nH]1` (configuration not stated) are -1.7% and 26.6%.
For the molecule `c1nc2c(c(C3CC3)n1)CCN(Cc1ccoc1)CC2`, the Percent Effect is 2.3% in assay [1] and -14.5% in assay [2].
As for `CO[C@H]1CN(C(=O)c2ccc3oc(C)cc3c2)CC[C@@]12CCCO2`, the Percent Effect came to 1.12% in assay [1] and 7.39% in assay [2].
For the molecule `O=C(NCC1CCOC1)N1CCN(Cc2ccc3c(c2)CCO3)CC1` (configuration not stated), the Percent Effect in assay [1] is -0.0562%; in assay [2] it was 28.1%.
On to `CCc1nc(CN2CCCC(NCc3nc4cccnc4[nH]3)C2)no1` (configuration not stated), for which the Percent Effect in assay [1] was -3%; in assay [2] it was -27.7%.
For the molecule `Cc1ccccc1CNC(=O)Cc1c(C)nc2cc(=O)[nH]n2c1C`, the Percent Effect in assay [1] was -0.856%; in assay [2] it was 17.8%.
For `CN(Cc1cnn(C)c1)C(=O)NCc1csc(Br)c1`, the Percent Effect was 4.08% in assay [1] and 32.1% in assay [2].
In the same order, the values of `Cc1ncsc1C(=O)N1CCCN(Cc2cscn2)CC1` are 1.47% and 16.9%.
In the case of `Cc1cnn(CCNCC(=O)NCCOc2ccccc2)c1`, the Percent Effect in assay [1] was -2.67%; in assay [2], 18.2%.
As for `CN(CCc1ccccc1)Cc1cc(C(=O)N2CCCC2(C)C)no1`, the Percent Effect in assay [1] is 0.433%; in assay [2] it was -34.7%.
Regarding `Cc1ccccc1Cc1cnc(NC(=O)C2CNC(=O)N2)s1` (configuration not stated), the Percent Effect in assay [1] was found to be 6.1%; in assay [2], 3.51%.
As for `COC(=O)c1ccc2ccn(CC3CCNC3)c(=O)c2c1` (configuration not stated), the Percent Effect in assay [1] is 3.08%; in assay [2], -45.4%.
In the same order, the values of `O=C(COCc1nc(-c2ccncc2)no1)NC1CCCCC1` are 2.71% and -15.1%.
The like results for `CC(C)CN1C[C@@H]2CN(C(=O)[C@H]3CCCO3)C[C@@H]2C1=O` were, in that order, 1.02% and -18.1%.
`CNC(=O)[C@@H]1C[C@H]2CN(C(=O)c3ccco3)C[C@H]2N1C`: the figures for the Percent Effect in assay [1] and in assay [2] were -1.4% and -6.39%, respectively.
The like results for `O=C(N[C@@H]1CN(Cc2ccc3c(c2)OCO3)[C@@H]2CCCO[C@@H]21)C1CC1` were, in that order, 5.97% and 9.3%.
Regarding `O=C(Cc1n[nH]c2ccccc12)N1CCC(Nc2cccnn2)CC1`, the Percent Effect was 2.78% in assay [1] and -16.9% in assay [2].
Consider `Cc1ccccc1CN1CCCN(C2CCOC2=O)CC1` (configuration not stated), for which the Percent Effect in assay [1] was -0.409%; in assay [2], 15%.
As to `Cc1ccc(C(=O)Nc2cn[nH]c2)cc1C`, the Percent Effect in assay [1] was -2.79%; in assay [2], 16.5%.
As to `Cc1ccc(NC2CCN(C(=O)CN(C)C3CC3)CC2)nn1`, the Percent Effect is -0.538% in assay [1] and -2.23% in assay [2].
As to `CC(C)NC(=O)N1C[C@H]2C[C@H](C(=O)NCc3ccccc3)[C@@H](C1)O2`, the Percent Effect was determined as 2.3% in assay [1] and 1.68% in assay [2].
Turning to `O=C(C1CCCCN1Cc1nc(-c2ccco2)no1)N1CCCC1` (configuration not stated), the Percent Effect in assay [1] stood at 3.38%; in assay [2] it was 27.5%.
As to `Cc1nn(C)c(C)c1C1CCCN1Cc1nc(-c2ccco2)no1` (configuration not stated), the Percent Effect is -6.56% in assay [1] and -26.9% in assay [2].
Turning to `COCCN1C(=O)CCC12CCN(C(=O)NC(C)C)CC2`, the Percent Effect was -3.16% in assay [1] and 6% in assay [2].
On to `CC(Cn1cccn1)NC(=O)NCc1cccs1` (configuration not stated), for which the Percent Effect is -7.69% in assay [1] and -7.84% in assay [2].
The like results for `Cc1cccc(-c2noc(CN3CCCC(Cn4cncn4)C3)n2)c1` (configuration not stated) were, in that order, -2.23% and -1.3%.
For `Cc1nc[nH]c1-c1nc2cc(S(=O)(=O)N3CCCC3)ccc2n1C`, the values for the Percent Effect in assay [1] and in assay [2] were 1.21% and 0.151%, respectively.
In the case of `O=C(COCC1CC1)N1CCCC(n2cccn2)C1` (configuration not stated), the Percent Effect in assay [1] is 4.67%; in assay [2] it was -15.2%.
In the same order, the values of `O=C(NCc1cc[nH]n1)NCC(O)COc1cccc(F)c1` (configuration not stated) are 1.72% and -40%.
In the same order, the values of `O=C(c1cccnc1-n1cncn1)N1CCc2ccccc2C1` are -3.76% and -9.55%.
Take `CC(Cn1cccn1)NC(=O)Nc1ccc(F)cc1` (configuration not stated): the values for the Percent Effect in assay [1] and in assay [2] were 1.84% and -31.3%, respectively.
In the same order, the values of `CC(=O)N(Cc1noc(C2CC2)n1)C1CCN(Cc2cccnc2)C1` (configuration not stated) are -2.42% and 12.6%.
In the same order, the values of `O=C(CCN1CCCN(c2nccs2)CC1)NCC1CCCCC1` are -3.75% and -2.79%.
The like results for `COCCO[C@H]1CCN(Cc2cccs2)[C@H]1Cc1cccnc1` were, in that order, 0.0141% and 9.31%.
As for `CC(Cn1ccnc1)NC(=O)NCCc1ccccn1` (configuration not stated), the values for the Percent Effect in assay [1] and in assay [2] were -8.15% and -8.89%, respectively.
The like results for `CS(=O)(=O)N1CCC(c2nnc3ccc(C(=O)N4CCCC4)cn23)C1` (configuration not stated) were, in that order, 2% and -10.4%.
In the same order, the values of `Cc1cnc(C(=O)N2CCCCC2c2[nH]ncc2S(C)(=O)=O)cn1` (configuration not stated) are 2.63% and -5.44%.
The like results for `COc1ccc(C2CCCN2C(=O)CCNc2ncccn2)cc1` (configuration not stated) were, in that order, 5.17% and -17%.
As for `Cc1c(F)cc(C(=O)O)cc1S(=O)(=O)Nc1ccc2c(c1)OCCO2`, the Percent Effect in assay [1] was 2.32%; in assay [2], 10.9%.
The like results for `CCS(=O)(=O)N1CCC2(CCC2NC(=O)c2ccn(C)c2)CC1` (configuration not stated) were, in that order, 1.6% and 9%.
On to `O=C(NCc1nn(-c2ccccc2)c2c1CCC2)NC1CC1`, for which the values for the Percent Effect in assay [1] and in assay [2] were 1.63% and 9.96%, respectively.
The like results for `O=C1CC2(CCN(CC3CC3)C2)CN1c1ccc2c(c1)OCO2` (configuration not stated) were, in that order, 14.6% and -55.4%.
The like results for `O=C1[C@H]2CC[C@H](CN(Cc3ccccc3OC(F)F)C2)N1CC1CC1` were, in that order, 4.85% and 7.93%.
Take `CC(CNC(=O)N1CCN(CC(F)F)CC1)Cc1cccs1` (configuration not stated): the Percent Effect in assay [1] was -1.76%; in assay [2], 0.53%.
The like results for `COc1ncccc1NC(=O)NCC1CCS(=O)(=O)C1` (configuration not stated) were, in that order, 1.33% and -1.65%.
The like results for `Cn1c(C(F)(F)F)nn(CCNC(=O)NCc2ccccc2)c1=O` were, in that order, -5.98% and -52.8%.
Regarding `CC1(C)CC(N(Cc2ccccc2)Cc2cccnc2)CC(C)(C)N1`, the Percent Effect in assay [1] is -4.09%; in assay [2], -6.83%.
In the same order, the values of `O=C(NCc1cccnc1)C1=NOC2(CCN(S(=O)(=O)C3CC3)C2)C1` (configuration not stated) are -3.41% and -21.8%.
